USP30 block: inhibitors of human USP30 deubiquitinase; purified USP30, Ub-rhodamine cleavage fluorescence; 47,000 compounds, 5.3% hits; inhibition, % at 25 µM; Q70CQ3
USP28 block: inhibitors of human USP28 deubiquitinase; Q96RU2; 47,000 compounds, 3% hits; inhibition, % at 25 µM; purified USP28, Ub-rhodamine cleavage fluorescence, 30 min
USP8 inh: human USP8 deubiquitinase inhibition | P40818 | purified USP8, Ub-rhodamine cleavage fluorescence, 30 min | inhibition, % at 20 µM | 47,000 compounds, 4.2% hits | AID 1645853
Target sequence (P40818 whole entry, looked up): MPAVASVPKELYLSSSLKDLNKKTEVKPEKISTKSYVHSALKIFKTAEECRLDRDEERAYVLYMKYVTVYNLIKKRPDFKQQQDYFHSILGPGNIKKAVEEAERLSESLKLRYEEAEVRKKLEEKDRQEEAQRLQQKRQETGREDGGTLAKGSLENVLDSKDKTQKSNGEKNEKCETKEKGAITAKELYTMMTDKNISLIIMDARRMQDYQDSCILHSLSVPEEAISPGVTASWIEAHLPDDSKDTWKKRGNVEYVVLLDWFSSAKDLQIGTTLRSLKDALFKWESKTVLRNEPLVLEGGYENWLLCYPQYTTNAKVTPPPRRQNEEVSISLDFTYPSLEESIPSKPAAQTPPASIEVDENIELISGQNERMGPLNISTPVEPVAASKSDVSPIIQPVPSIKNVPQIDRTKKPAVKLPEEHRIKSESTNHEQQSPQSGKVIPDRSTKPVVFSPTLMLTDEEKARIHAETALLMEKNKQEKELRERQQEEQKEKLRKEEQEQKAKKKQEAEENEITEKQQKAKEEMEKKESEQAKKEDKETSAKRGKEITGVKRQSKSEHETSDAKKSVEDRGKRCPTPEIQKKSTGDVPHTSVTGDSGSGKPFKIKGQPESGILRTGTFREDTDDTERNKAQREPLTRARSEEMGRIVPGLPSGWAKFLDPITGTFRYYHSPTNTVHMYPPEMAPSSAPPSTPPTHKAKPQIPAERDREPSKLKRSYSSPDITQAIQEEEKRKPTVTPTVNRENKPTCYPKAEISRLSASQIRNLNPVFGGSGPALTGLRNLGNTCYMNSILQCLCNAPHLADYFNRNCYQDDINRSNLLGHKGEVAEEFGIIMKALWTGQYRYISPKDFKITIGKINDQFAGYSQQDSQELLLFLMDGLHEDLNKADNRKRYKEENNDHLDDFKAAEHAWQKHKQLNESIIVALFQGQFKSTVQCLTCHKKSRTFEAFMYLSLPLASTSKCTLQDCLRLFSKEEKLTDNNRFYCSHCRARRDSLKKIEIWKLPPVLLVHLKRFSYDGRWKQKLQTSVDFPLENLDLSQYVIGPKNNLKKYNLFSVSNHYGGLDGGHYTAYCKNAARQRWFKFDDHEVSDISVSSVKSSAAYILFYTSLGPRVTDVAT
USP17 block: inhibitors of human USP17 deubiquitinase | inhibition, % at 50 µM | 47,000 compounds, 6.5% hits | A8MUK1 | purified USP17, Ub-rhodamine cleavage fluorescence, 3 h
Of the large screens only hits and unclear results are named; the others gave an inactive call. Sampled rows, rich in hits. Any-hit rate of the full collection: about 13%. Cut-off read from the data, not from the text of the source: active = inhibition above about 30%; inactive = the rest.

CCC(=O)N1CCCc2ccc(NC(=O)c3ccccc3OC)cc21	none
O=c1c(Nc2cccc(F)c2)nc2ccncc2n1Cc1ccccc1	USP17 block 67
CSc1nc(N2CCCC2)c2sccc2n1	USP17 block 40.3
O=C(Cn1c(=O)n(Cc2ccc(C(=O)NCc3ccco3)cc2)c(=O)c2ccccc21)Nc1ccc2c(c1)OCCO2	USP30 block 48, USP28 block 58, USP8 inh 74, USP17 block 81
Cc1sc2nc(SCC(=O)Nc3ccccc3O)n(Cc3ccco3)c(=O)c2c1C	USP8 inh 53.8
O=C(NCCCN1CCOCC1)c1nc(-c2ccc3[nH]ccc3c2)no1	none
COc1ccc(Sc2nc(-c3ccccn3)ncc2OC)cc1	USP30 block 35.4
Cn1c(CCN2CCCCC2)nc2cc(NC(=O)c3ccc(Cl)cc3)ccc21	USP17 block 33
COc1cccc(-c2noc(-c3occc3Br)n2)c1	USP17 block 40
CNC(=O)[C@@]12CCC3(CCN(C(=O)Nc4cccc(OC)c4)CC3)[C@@H]1CN(C)C2	none
Cc1ccc2nc(-c3ccc(NC(=O)COC(=O)CCC(=O)Nc4sc5c(c4C(N)=O)CCC5)cc3)sc2c1	USP8 inh 47.1
O=C(Nc1ccc(Cl)cn1)c1ccn(COc2ccccc2)n1	none
CCn1c(=O)n(CC(=O)c2ccccc2)c2c(C(N)=O)nc(-c3ccc(C)o3)nc21	USP17 block 34.1
Cc1ccc(NC(=O)CSc2nnc(Cc3c(C)nc4ccccn4c3=O)n2C)cc1	none
O=C(NC1CCCCC1)c1cc2c(cn1)[nH]c1ccccc12	USP28 block 59
O=C(Cn1cnc2onc(-c3ccccc3F)c2c1=O)NCCCc1ccccc1	none
CCN1C(=O)COc2cc(-c3noc(C(=O)NCc4ccccc4)n3)ccc21	none
c1ccc(-c2cc(NC3CC3)nc(-c3ccncc3)n2)cc1	none
Cc1ccccc1C1c2[nH]c3ccccc3c2C[C@H]2C(=O)N(CCCO)CC(=O)N12 (stereo partly specified)	none
Cc1cccc(/C=C/c2nc3ccc([N+](=O)[O-])cc3s2)c1	USP8 inh 87.4, USP17 block 43.1
COc1ccc(OCn2ccc(C(=O)Nc3cnn(C)c3C)n2)cc1	none (no result: USP17 block)
CCOc1ccc(-n2ccnc(NCc3ccc(OC)cc3)c2=O)cc1	none
O=C(NCc1ccc2c(c1)OCO2)c1nn(C23CC4CC(CC(C4)C2)C3)cc1[N+](=O)[O-]	USP30 block 62
COc1ccc(CC(=O)Nc2ccc3nc(N4CCOCC4)cc(C)c3c2)cc1	USP30 block 38, USP17 block 53
COc1ccccc1CNC(=O)CCC(=O)Nc1ccc2nc(N3CCC(C)CC3)cc(C)c2c1	USP17 block 32
O=C(Nc1ccc(Cl)cc1)C1CCCN(c2cnccn2)C1 (stereo unspecified)	USP17 block 33.2
COCCCNC(=O)c1ccc(N2CCOc3ccccc32)s1	none
COc1ccccc1-n1nnc(C(=O)Nc2ccc(Oc3ccccc3)cc2)c1C	USP28 block 51.6
COc1ccccc1-c1nc(Cn2c(C)nc3ccccc3c2=O)no1	none
O=C(CCN=C1NS(=O)(=O)c2ccccc21)Nc1cccc(-c2nnc3n2CCCCC3)c1	none
COc1ccc(NC(=O)CSc2cn[nH]n2)cc1	none
CNc1nc2c(c(=O)n1-c1ccccc1)CCN(C(=O)c1ccc3ccccc3c1)C2	USP30 block 43
CCCN1CCN(C(=O)c2cc(NC(=O)C3CCC3)cc3nc(C)ccc23)CC1	none
O=C(Cc1cc(-c2ccc(F)cc2)on1)NCc1ccccc1	USP17 block 60
COc1cccc(-c2nn(-c3ccc(F)cc3)cc2C(=O)NCc2ccc(S(N)(=O)=O)s2)c1	none
O=C(NCc1ccc(F)cc1)c1cccc(Nc2nc3ccccc3n3cnnc23)c1	USP30 block 80, USP28 block 75, USP17 block 72
O=C(Nc1ccc2nc3n(c(=O)c2c1)CCCC3)c1ccc2c(c1)OCO2	none
CS(=O)(=O)N1CCCc2cc(C(=O)Nc3ccc(Oc4ccccc4)cc3)ccc21	USP28 block 54.3
O=c1cc(CN2CCc3ccccc32)cc[nH]1	USP8 inh 32.6
CCCCCCNc1ncnc2c1sc1nc(-c3ccccc3)c3c(c12)CC(C)(C)OC3	USP30 block 30.8
CCc1ccc(-c2nc(SCC(=O)c3c(N)n(C4CC4)c(=O)[nH]c3=O)n[nH]2)cc1	USP8 inh 36, USP17 block 44
CCCCN(C)C(=O)Cn1c(C2CC(=O)N(Cc3ccc(F)cc3)C2)nc2ccccc21 (stereo unspecified)	USP17 block 48.2
O=C(CSc1nnc(-c2cccnc2)o1)N1CCN(c2ccccc2)CC1	none
CCCNC(=O)CCc1nc2c(C)nn(-c3ccccc3)c2n(C)c1=O	none
COc1ccc2nc(C)cc(NCCc3ccc(S(N)(=O)=O)cc3)c2c1	none
O=C(NCc1ccc(Cl)cc1)NCc1cnn2ccccc12	USP30 block 39.0
O=C(C1CCN(S(=O)(=O)c2cccnc2)CC1)N1CCC(Cc2ccccc2)CC1	none
O=C(Nc1ccc2c(c1)OCCCO2)c1cc(=O)[nH]c2ccccc12	USP17 block 46 (no result: USP30 block, USP28 block)
COc1ccc(Nc2nnc(Cc3ccc(Cl)cc3)c(=O)[nH]2)cc1	USP8 inh 92
O=C(Cn1c(=O)n(-c2ccccc2)c(=O)c2ccc(C(=O)NCc3ccc4c(c3)OCO4)cc21)NCCC1=CCCCC1	USP30 block 56, USP28 block 41, USP8 inh 75, USP17 block 33
Cc1cc(N2CCN(c3ncccn3)CC2)nc2ccc(NC(=O)/C=C/c3ccccc3Cl)cc12	USP28 block 40, USP17 block 51
Cc1c(C)n(-c2ccccc2)c2ncn(CC(=O)N(C)Cc3ccccc3)c(=O)c12	USP17 block 53
CS(=O)(=O)N1CCc2cc(C(=O)Nc3ccc(Cc4ccncc4)cc3)ccc21	USP28 block 75.2
CC(C)(C)C(=O)Cn1c(=O)n(-c2ccc(CC(=O)NC3CCCC3)cc2)c(=O)c2ccccc21	none
CCc1nc(SCC(=O)Nc2ccc(Cl)cc2Cl)c2oc3ccccc3c2n1	none
Cc1ccc(-c2cc(CNC(=O)COc3ccccc3F)no2)cc1	none
Cc1ccc(C(C(=O)NCc2ccc3c(c2)OCO3)N(C(=O)c2ccc3c(c2)OCCO3)c2cc(C)cc(C)c2)cc1 (stereo unspecified)	none
CCOC(=O)c1[nH]c2c(c1Cc1ccccc1)C(=O)CC(C)(C)C2	USP17 block 42.4
O=C(NC1CCCC1)c1ccc(-c2ccc(S(=O)(=O)NCc3ccccc3)cc2)cc1	USP30 block 41.0, USP8 inh 45.0
COc1ccc(-n2ccnc(SCc3ccc(Cl)cc3)c2=O)cc1	USP28 block 36, USP17 block 33
COc1cc2c(=O)n(CCC(=O)NCC3CCCO3)c(=O)n(CC(=O)Nc3cccc(Cl)c3)c2cc1OC (stereo unspecified)	none
O=C(CCCn1c(=O)[nH]c2ccc(Br)cc2c1=O)N1CCc2ccccc2C1	USP30 block 31
COC(=O)c1cc(NC/C=C/c2ccccc2)ccc1N1CCOCC1	none
CC(C)c1cc2c(c(O)c1O)[C@@]13CCCC(C)(C)[C@@H]1C[C@@H]2OC3=O	USP28 block 32.6, USP17 block 73.5
